# Data from PubChem BioAssay (NCATS).
# Where “and” joins values, the source holds several entries; their conditions need not be identical. Equal values may be shown once. Values without a mark were called inactive. Records with an inconclusive call do not appear. Entries that show only a call come without a potency. Calls of active or inactive are those of the source. Unless noted, calls follow the shape of the dose curve; as a rule, active = well fitted curve in the direction sought with a large enough effect; inconclusive = small, poorly fitted or top-dose-only effect, or another doubt; inactive = no such curve, though single readings can be large; an effect the other way counts as inactive or inconclusive.
# Experiments:
# [1] = molecular target: Luciferin 4-monooxygenase (Photinus pyralis) (UniProt P08659); experiment: Biochemical firefly luciferase enzyme assay for NPC (AID 624030); also: nearly all actives have a fitted effect of over 70% in size; also: potency is read from the fitted curve at half-maximal effect
# Luciferin 4-monooxygenase (Photinus pyralis), sequence (P08659 whole entry, looked up): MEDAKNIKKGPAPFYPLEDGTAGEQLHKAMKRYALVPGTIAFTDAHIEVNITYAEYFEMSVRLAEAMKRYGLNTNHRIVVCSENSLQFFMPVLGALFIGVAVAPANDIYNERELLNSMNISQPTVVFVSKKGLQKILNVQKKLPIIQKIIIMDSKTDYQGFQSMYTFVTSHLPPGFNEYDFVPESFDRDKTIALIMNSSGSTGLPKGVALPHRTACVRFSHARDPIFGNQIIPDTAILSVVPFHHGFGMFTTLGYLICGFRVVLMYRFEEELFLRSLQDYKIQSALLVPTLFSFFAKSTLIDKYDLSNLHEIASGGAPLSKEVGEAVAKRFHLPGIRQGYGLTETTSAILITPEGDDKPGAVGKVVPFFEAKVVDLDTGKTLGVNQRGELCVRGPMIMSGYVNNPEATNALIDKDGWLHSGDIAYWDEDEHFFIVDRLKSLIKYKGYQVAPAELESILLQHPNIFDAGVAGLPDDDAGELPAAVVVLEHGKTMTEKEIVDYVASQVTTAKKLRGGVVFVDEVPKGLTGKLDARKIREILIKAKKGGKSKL
# Summary of the method: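 Counter-screen for direct inhibition of the luciferase enzyme by approved-drug library compounds, run at 10 nM enzyme in 50 mM Tris acetate (final). Luminescence was read within 5 min of enzyme-buffer addition and normalized to PTC124 versus DMSO (0%).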
# [2] = S16 Schwann cell viability assay (CellTiter-Glo assay) (AID 624031);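 also: native untransfected S16 rat Schwann cells; cellular ATP luminescence as a viability measure; nearly all actives have a fitted effect of over 70% in size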
# Summary of the method: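 Following overnight culture in 10% FBS DMEM, parental S16 rat Schwann cells are dosed for 24 h at 37 °C. Viability is read as CellTiter-Glo luminescence and expressed as % activity relative to DMSO (0%) and no-cell wells.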
# [3] = S16 Schwann cell PMP22 intronic element firefly luciferase assay (AID 624032); also: nearly all actives have a fitted effect of over 30% in size; also: potency is read from the fitted curve at half-maximal effect
# Summary of the method: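 Rat S16 Schwann cells stably carrying a PMP22 intronic element-driven Fluc reporter were seeded overnight, then exposed to compounds for 24 h at 37 °C. Luminescence was normalized to PTC124 (positive control) and DMSO (0% activity).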
# [4] = molecular target: Tumor necrosis factor (Homo sapiens) (UniProt P01375); experiment: qHTS assay to identify small molecules that stimulate Tumor Necrosis Factor-alpha (TNF-alpha) secretion (AID 651757; active = well fitted curve in the direction sought with a large enough effect in the signal ratio; the % refers to the signal ratio)
# Tumor necrosis factor (Homo sapiens), sequence (P01375 whole entry, looked up): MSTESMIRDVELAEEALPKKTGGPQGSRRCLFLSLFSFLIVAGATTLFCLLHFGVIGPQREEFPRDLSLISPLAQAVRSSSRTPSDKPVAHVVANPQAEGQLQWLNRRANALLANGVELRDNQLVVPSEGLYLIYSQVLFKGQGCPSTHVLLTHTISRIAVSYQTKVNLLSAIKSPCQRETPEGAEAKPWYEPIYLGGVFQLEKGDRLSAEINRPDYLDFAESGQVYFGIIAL
# Summary of the method: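 Using 3000 THP-1 cells per well, compounds and controls were applied for 17 hrs at 37 C. Detection followed with two labeled anti-TNF-alpha antibodies (cryptate donor, XL665 acceptor) for 3 hr at room temperature, measured by TR-FRET.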
# [5] = qHTS assay to identify small molecules that stimulate interleukin-8 (IL-8) secretion (AID 651758; active = well fitted activation curve with a large enough effect in the signal ratio; the % refers to the signal ratio; also: potency is read from the fitted curve at half-maximal effect)
# Summary of the method: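 Quantitative HTS in THP-1 monocytic cells at 2000 cells per well, with 16 hrs compound incubation at 37 C. IL-8 in the medium was then quantified by HTRF immunoassay, read after 1-3 hrs at room temperature.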
# [6] = qHTS assay for environmental chemicals that activate the Aryl hydrocarbon Receptor (AhR) signaling pathway (AID 651777); details: 1A2-DRE human hepatoma cells, luciferase, 24 h; activation: active compounds read high; also: nearly all actives have a fitted effect of over 15% in size; also: potency is read from the fitted curve at half-maximal effect
# Summary of the method: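 Concentration–response screening used 1,200 1A2-DRE cells per well, 24 hr compound exposure (37 C, 5% CO2), and One-Glo luminescence as the AhR-driven CYP1A2 reporter signal.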
# [7] = molecular target: Peroxisome proliferator-activated receptor alpha (Homo sapiens) (UniProt Q07869); experiment: qHTS assay for small molecule agonists of the peroxisome proliferator-activated receptor alpha (PPARalpha) signaling pathway (AID 651778); details: PathHunter PPARalpha complementation, chemiluminescence, 6 h; active compounds read high
# Peroxisome proliferator-activated receptor alpha (Homo sapiens), sequence (Q07869 whole entry, looked up): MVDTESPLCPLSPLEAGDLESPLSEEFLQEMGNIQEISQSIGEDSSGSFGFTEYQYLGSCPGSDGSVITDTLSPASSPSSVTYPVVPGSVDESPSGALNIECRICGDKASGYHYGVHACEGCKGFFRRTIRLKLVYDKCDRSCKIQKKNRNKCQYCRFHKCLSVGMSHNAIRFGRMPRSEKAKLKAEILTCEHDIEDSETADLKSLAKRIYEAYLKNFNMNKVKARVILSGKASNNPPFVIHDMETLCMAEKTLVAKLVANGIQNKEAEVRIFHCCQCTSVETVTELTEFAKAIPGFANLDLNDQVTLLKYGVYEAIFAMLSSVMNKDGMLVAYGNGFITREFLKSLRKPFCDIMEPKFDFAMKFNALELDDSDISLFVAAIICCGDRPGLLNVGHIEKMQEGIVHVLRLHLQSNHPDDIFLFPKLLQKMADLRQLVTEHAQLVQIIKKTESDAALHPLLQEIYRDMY
# Summary of the method: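 Cells plated at 2,000/well and held overnight at 37 C, 5% CO2, then compound added by pin tool for 6 hr; after PathHunter detection reagent and 60 min at room temperature, chemiluminescence from enzyme complementation was read.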
# [8] = molecular target: Nuclear receptor ROR-gamma (Homo sapiens) (UniProt P51449); experiment: qHTS assay for small molecule antagonists of the retinoid-related orphan receptor gamma (ROR-gamma) signaling pathway (AID 651802);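 also: CHO cells with doxycycline-induced ROR-gamma expression; luciferase reporter luminescence driven by ROR response element; nearly all actives have a fitted effect of over 60% in size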
# Nuclear receptor ROR-gamma (Homo sapiens), sequence (P51449 whole entry, looked up): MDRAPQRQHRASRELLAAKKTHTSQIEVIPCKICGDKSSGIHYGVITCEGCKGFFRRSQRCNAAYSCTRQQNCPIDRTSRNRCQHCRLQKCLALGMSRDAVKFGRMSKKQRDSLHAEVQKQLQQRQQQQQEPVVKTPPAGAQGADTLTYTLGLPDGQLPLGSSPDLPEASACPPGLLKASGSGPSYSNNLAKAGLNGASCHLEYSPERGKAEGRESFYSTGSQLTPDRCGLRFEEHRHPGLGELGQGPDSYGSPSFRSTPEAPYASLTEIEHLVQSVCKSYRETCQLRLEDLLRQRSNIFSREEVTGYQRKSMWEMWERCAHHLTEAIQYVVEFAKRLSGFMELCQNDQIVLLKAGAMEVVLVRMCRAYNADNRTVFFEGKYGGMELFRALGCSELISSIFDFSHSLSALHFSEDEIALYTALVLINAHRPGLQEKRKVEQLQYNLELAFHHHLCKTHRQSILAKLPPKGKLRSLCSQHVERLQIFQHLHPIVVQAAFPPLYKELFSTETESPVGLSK
# Summary of the method: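 Doxycycline-induced reporter activity in engineered CHO cells (TET-inducible ROR, RORE-LUC) was measured by luminescence after 16hr compound exposure at 37C.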
# [9] = S16 Schwann cell PMP22 intronic element beta-lactamase assay (AID 624044; calls by dose curve; also: nearly all actives have a fitted effect of over 15% in size); details: S16 rat Schwann cells, PMP22 element beta-lactamase FRET, 24 h; ratio activity, negative = inhibition: at 38.3 µM (top of the series) unless noted
# Summary of the method: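 Beta-lactamase reporter under a PMP22 intronic regulatory element in stable S16 rat Schwann cells; 24 h compound exposure. 460 nm blue signal normalized between DMSO (0%) and potassium clavulanate, with 535 nm FRET tracking viability; curves classed by r2 and response.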
# [10] = qHTS assay for small molecule agonists of the antioxidant response element (ARE) signaling pathway (AID 651741; active = well fitted activation curve with a large enough effect in the signal ratio; the % refers to the signal ratio; also: potency is read from the fitted curve at half-maximal effect)
# Summary of the method: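 Beta-lactamase reporter expression driven by the antioxidant response element in HepG2 cells was detected by fluorescence with LiveBLAzer B/G FRET substrate (2 h, room temperature) following 16 h compound treatment at 37 C.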
# [11] = qHTS assay for small molecule disruptors of the mitochondrial membrane potential - 1 hr assay (AID 651754; calls by dose curve; also: nearly all actives have a fitted effect of over 35% in size; also: potency is read from the fitted curve at half-maximal effect)
# Summary of the method: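 In this qHTS format, a 1 hr compound treatment of HepG2 cells precedes Mito-MPS staining, and membrane potential is judged from aggregate (red) against monomer (green) fluorescence intensity.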
# [12] = qHTS assay for small molecule disruptors of the mitochondrial membrane potential - 5 hr assay (AID 651755; calls by dose curve; also: nearly all actives have a fitted effect of over 40% in size; also: potency is read from the fitted curve at half-maximal effect)
# Summary of the method: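 Seed HepG2 overnight, add compound, incubate 5 hr at 37C and 5% CO2, stain 30 min with Mito-MPS, then measure monomer (490/535 nm) and aggregate (540/590 nm) fluorescence.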
# [13] = molecular target: Tyrosine-protein kinase Yes (Homo sapiens) (UniProt P07947); experiment: qHTS for small molecule inhibitors of Yes1 kinase: Primary Screen (AID 686947); also: nearly all actives have a fitted effect of over 60% in size
# Tyrosine-protein kinase Yes (Homo sapiens), sequence (P07947 whole entry, looked up): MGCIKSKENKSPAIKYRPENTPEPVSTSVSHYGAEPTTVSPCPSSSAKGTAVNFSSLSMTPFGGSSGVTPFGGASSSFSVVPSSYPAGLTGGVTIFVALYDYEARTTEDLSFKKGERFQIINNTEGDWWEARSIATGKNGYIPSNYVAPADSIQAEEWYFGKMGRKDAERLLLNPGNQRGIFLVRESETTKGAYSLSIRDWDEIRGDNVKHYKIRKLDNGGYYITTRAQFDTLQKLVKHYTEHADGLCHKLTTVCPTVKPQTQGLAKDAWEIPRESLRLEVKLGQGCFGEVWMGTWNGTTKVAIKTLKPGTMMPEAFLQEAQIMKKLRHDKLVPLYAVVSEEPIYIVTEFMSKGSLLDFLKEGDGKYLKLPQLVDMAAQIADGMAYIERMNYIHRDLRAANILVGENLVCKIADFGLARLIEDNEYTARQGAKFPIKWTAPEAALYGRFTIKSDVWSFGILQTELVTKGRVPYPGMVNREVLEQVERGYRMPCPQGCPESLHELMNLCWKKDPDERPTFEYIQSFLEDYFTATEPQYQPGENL
# Summary of the method: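 In this qHTS format, inhibition is expressed relative to DMSO controls with enzyme (maximum) and without enzyme (minimum). The 60 min room-temperature reaction uses 0.1 mM ATP, with ADP detected by luminescence.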
# [14] = qHTS for small molecule inhibitors of Yes1 kinase: Counter Assay (AID 686950);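 also: no kinase present so only ADP-Glo detection of a fixed ADP amount is tested; luminescence from ADP-Glo reporting ADP in a fixed ATP and ADP mixture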
# Summary of the method: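 Measuring interference with ADP-Glo, the assay ran 60 min at room temperature on an ATP/ADP mix lacking enzyme. Values were normalized to ATP-plus-ADP (maximum) and ATP-only (minimum) DMSO controls.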
# [15] = qHTS assay for small molecule activators of the nuclear factor-kappa B (NF-kB) signaling pathway (AID 651749; active = well fitted activation curve with a large enough effect in the signal ratio; the % refers to the signal ratio); details: NF-kB-bla ME-180 cells, beta-lactamase FRET ratio, 16 h; active compounds read high
# Summary of the method: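 Beta-lactamase reporter expression, controlled by NF-kB response elements in ME-180 cells, was quantified fluorometrically via FRET disruption; cells at 2,000/well had been incubated with 23 nL test compound for 16 hr.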
compound,measurement,setting,value
C/C=C/C=C/C(=O)O,Potency,[1],inactive
same,Potency,[2],inactive
same,Potency,[3],inactive
same,Potency,[4],inactive
same,Potency,[5],inactive
same,activation,[6],0.214%
same,max response,[7],0.184%
same,Potency,[8],inactive
COc1ccc(-c2noc(CC(=O)O)c2-c2ccc(OC)cc2)cc1,Potency,[1],inactive
same,Potency,[2],inactive
same,"ratio activity, negative = inhibition",[9],-1.01%
CCOc1ccc(NC(=S)Nc2ccc(OCC)cc2)cc1,Potency,[1],inactive
same,Potency,[2],inactive
same,"ratio activity, negative = inhibition",[9],-1.68%
OC[C@H]1O[C@@H]2O[C@H]3[C@H](O)[C@@H](O)[C@@H](O[C@H]4[C@H](O)[C@@H](O)[C@@H](O[C@H]5[C@H](O)[C@@H](O)[C@@H](O[C@H]6[C@H](O)[C@@H](O)[C@@H](O[C@H]7[C@H](O)[C@@H](O)[C@@H](O[C@H]1[C@H](O)[C@H]2O)O[C@@H]7CO)O[C@@H]6CO)O[C@@H]5CO)O[C@@H]4CO)O[C@@H]3CO,Potency,[1],inactive
same,Potency,[2],inactive
same,Potency,[3],inactive
same,"ratio activity, negative = inhibition",[9],1.18%
same,Potency,[10],inactive
same,Potency,[11],inactive
same,Potency,[12],inactive
same,Potency,[4],inactive
same,Potency,[5],inactive
same,activation,[6],1.89% and -0.569%
same,max response,[7],-0.429% and -5.48%
same,Potency,[8],inactive
CO[C@H]1C[C@@H]2CC[C@@H](C)[C@@](O)(O2)C(=O)C(=O)N2CCCC[C@H]2C(=O)O[C@H]([C@H](C)C[C@@H]2CC[C@@H](OC(=O)C(C)(CO)CO)[C@H](OC)C2)CC(=O)[C@H](C)/C=C(\C)[C@@H](O)[C@@H](OC)C(=O)[C@H](C)C[C@H](C)/C=C/C=C/C=C/1C,Potency,[1],inactive
same,Potency,[2],inactive
same,Potency,[3],inactive
same,"ratio activity, negative = inhibition",[9],-3.79%
same,outcome,[13],inactive
same,outcome,[14],inactive
NC(=O)CC[C@@H]1NC(=O)[C@H](Cc2ccccc2)NC(=O)[C@H](Cc2ccc(O)cc2)NC(=O)[C@@H](N)CSSC[C@@H](C(=O)N2CCC[C@H]2C(=O)N[C@@H](CCCN=C(N)N)C(=O)NCC(N)=O)NC(=O)[C@H](CC(N)=O)NC1=O,Potency,[1],inactive
same,Potency,[2],inactive
same,"ratio activity, negative = inhibition",[9],-1.23%
CN1CCCC(CN2c3ccccc3Sc3ccccc32)C1 (stereo unspecified),Potency,[1],inactive
same,Potency,[3],inactive
CC/C=C\C/C=C\C/C=C\CCCCCCCC(=O)O,Potency,[1],inactive
same,Potency,[2],inactive
same,Potency,[3],inactive
same,Potency,[10],42.2 µM (active)
same,Potency,[11],inactive
same,Potency,[12],inactive
same,Potency,[4],inactive
same,activation,[6],0.211%
same,max response,[7],20%
same,Potency,[8],inactive
CCCCCCCCCC(=O)NO,Potency,[1],inactive
same,Potency,[2],inactive
same,"ratio activity, negative = inhibition",[9],5.56%
CCCCCCCCCCCCCCCCCC(=O)OC[C@@H](O)[C@H]1OC[C@H](O)[C@H]1O,Potency,[1],inactive
same,Potency,[2],inactive
same,Potency,[3],inactive
same,Potency,[10],inactive
same,activation,[15],-0.074%
same,activation,[6],0.366%
same,max response,[7],12.5%
Nc1ncnc2c1ncn2[C@H]1CC[C@@H](CO)O1,Potency,[1],inactive
same,Potency,[2],inactive
same,Potency,[3],inactive
same,Potency,[10],inactive
same,activation,[15],-1.92%
same,Potency,[11],inactive
same,Potency,[12],inactive
same,Potency,[4],inactive
same,Potency,[5],inactive
same,activation,[6],3.83% and -0.699%
same,max response,[7],-1.88% and -2.98%
same,Potency,[8],inactive
C=CC(C)(O)CC/C=C(\C)CCC=C(C)C (stereo unspecified),Potency,[1],inactive
same,Potency,[2],inactive
same,Potency,[3],inactive
same,"ratio activity, negative = inhibition",[9],-13.1% (active)
same,activation,[15],0.695%
same,activation,[6],0.207%
same,max response,[7],-0.214%
Cc1ccc(S(=O)(=O)NCl)cc1,Potency,[1],inactive
same,Potency,[2],inactive
same,Potency,[3],inactive
same,Potency,[10],inactive
same,activation,[6],-2.28%
same,max response,[7],-0.128%
COc1ccc2c(=O)c(C)c(-c3ccccc3)oc2c1CN(C)C,Potency,[1],inactive
same,Potency,[3],inactive
same,"ratio activity, negative = inhibition",[9],-18.3%
Nc1ccc(N=Nc2ccccc2)c(N)n1,Potency,[1],10.2 µM (active)
same,Potency,[3],inactive
same,"ratio activity, negative = inhibition",[9],0.697%
same,Potency,[10],19.3 µM (active) and 37.6 µM (active)
same,activation,[15],-0.825%
same,Potency,[11],18.8 µM (active)
same,Potency,[12],16.8 µM (active)
same,Potency,[6],39.8 µM (active) and 44.7 µM (active)
same,max response,[7],-8.45% and -6.87%
same,Potency,[8],inactive
CCCCCc1ccc(C)cc1O,Potency,[1],inactive
same,Potency,[3],inactive
CC(/C=C/C=C(\C)C(=O)O[C@@H]1O[C@H](CO[C@@H]2O[C@H](CO)[C@@H](O)[C@H](O)[C@H]2O)[C@@H](O)[C@H](O)[C@H]1O)=C\C=C\C=C(C)\C=C\C=C(/C)C(=O)O[C@@H]1O[C@H](CO[C@@H]2O[C@H](CO)[C@@H](O)[C@H](O)[C@H]2O)[C@@H](O)[C@H](O)[C@H]1O,Potency,[1],inactive
same,Potency,[3],inactive
CN1CCC(OC(=O)C(Oc2ccc(Cl)cc2)Oc2ccc(Cl)cc2)CC1,Potency,[1],inactive
same,Potency,[3],inactive
same,"ratio activity, negative = inhibition",[9],2.81%
C=C1C(CCl)(CCl)C2(Cl)C(Cl)C(Cl)C1(Cl)C2(Cl)Cl (stereo unspecified),Potency,[1],inactive
same,Potency,[3],36.1 µM (active)
same,"ratio activity, negative = inhibition",[9],-26.3%
same,Potency,[10],37.6 µM (active)
same,activation,[15],0.534%
same,Potency,[5],66.8 µM (active)
same,activation,[6],1.11%
same,max response,[7],19%
O=C(O)Cc1cc(I)c(Oc2ccc(O)c(I)c2)c(I)c1,Potency,[1],inactive
same,Potency,[3],inactive
same,"ratio activity, negative = inhibition",[9],4.37% [at 17.1 µM]
CN(C)C(=O)CCSC(SCCC(=O)O)c1cccc(/C=C/c2ccc3ccc(Cl)cc3n2)c1 (stereo unspecified),Potency,[1],2.87 µM (active)
same,Potency,[3],inactive
same,"ratio activity, negative = inhibition",[9],-0.229%
O=C(O)/C=C/c1ccccc1,Potency,[1],inactive
same,Potency,[3],inactive
same,"ratio activity, negative = inhibition",[9],-0.672%
C[C@H](CCCC(C)(C)O)[C@H]1CC[C@H]2[C@@H]3CC=C4C[C@@H](O)CC[C@]4(C)[C@H]3CC[C@]12C,Potency,[1],inactive
same,Potency,[3],inactive
